# Measured values reported in PubChem BioAssay AID493244 (The Scripps Research Institute Molecular Screening Center, 2011).
# The whole screen tested about 340,000 compounds, of which about 390 (0.11%) were called active. This is one part of a sample in which actives are shown more often than they occur. Unmarked numbers belong to inactive results.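 How the source made its calls: active means inhibition above the mean inhibition of all tested compounds plus 3 SD (cut at about 17% in these data); inactive means the rest.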
# Target: Troponin I, cardiac muscle (Homo sapiens) + Troponin T, cardiac muscle (Homo sapiens) + Troponin C, slow skeletal and cardiac muscles (Homo sapiens) (UniProt P19429+P45379+P63316)
# Test: calcium desensitizers of cardiac thin filaments – biochemical, IANBD-TnC fluorescence, EC70 calcium, primary screen (AID 493244);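 further: assay run at fixed EC70 calcium of 1.6 mM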
# Conditions: IANBD-labeled cardiac RTF, Ca2+ fluorescence; at 7.15 µM; stronger effect = higher value
row,SMILES,inhibition
1,O=C(O)CCCCOn1ccnc1,-6.34%
2,OCCC1CN(Cc2ccc(Oc3ncccn3)cc2)CCN1CCc1ccccc1 (centres undefined),-5.37%
3,CCCN(CCC)CCCNC(=O)CNC(=O)c1nn(-c2ccc(OC)cc2)c(=O)c2ccccc12,1.59%
4,CC1CCCCC1NC(=O)COC(=O)Cc1ccc(Br)cc1 (centres undefined),-1.84%
5,O=c1ccc2c(-c3ccccc3S(=O)(=O)O)c3ccc(O)c(O)c3oc-2c1O,141% (active)
6,Cc1cc(CNC(=O)C2CCC(=O)N(CCc3ccc(Cl)cc3)C2)no1 (centres undefined),1.17%
7,CCOC(=O)C1Cn2c(nc3c(c2=O)C(C)(CC)Cc2ccccc2-3)S1 (centres undefined),-5.87%
8,CN(c1ccccc1)S(=O)(=O)c1cccc(NC(=O)Cc2ccc(Cl)cc2)c1,11.1%
9,C[C@]12c3[nH]c4ccc(Cl)cc4c3CCN1C(=O)[C@@H](CC(=O)NCCCn1ccnc1)C[C@@H]2C(=O)N1CCOCC1,-5.19%
10,COc1ccc(C)cc1S(=O)(=O)N(CC(=O)Nc1cccc([N+](=O)[O-])c1)c1ccc(C)cc1,0.11%
11,Cc1ccc2c(c1)C1C[N+](C)(CC(=O)c3ccccc3)CCC1N2C(=O)c1ccccc1Cl (centres undefined),-13.7%
12,COc1cc(C(=O)N(C)Cc2cccc(OC)c2OC)ccc1OCC(=O)Nc1cccc(C(F)(F)F)c1,6.06%
13,Cc1ccc(NC(=O)C(C)OC(=O)C2CC3CCCC(C2)C3=O)cc1S(=O)(=O)N1CCOCC1 (centres undefined),-1.77%
14,COc1ccccc1C(=O)N1CCNC(=O)C1CC(=O)Nc1ccc(Cl)cc1 (centres undefined),1.41%
15,Cc1ccc2c(cnn2C(=O)CCC(=O)NC2CCCC2)c1,6.54%
16,Cc1ccsc1C(C(=O)NC1CCCCC1)N(C(=O)Cc1cccs1)C1CC1 (centres undefined),-0.55%
17,Cc1ccc(NC(=O)C2CCC(C(C)(C)C)CC2)cc1S(=O)(=O)N1CCOCC1 (centres undefined),-8.96%
18,CCOc1ccc(-n2c(SC(C)C(=O)OC)nc3c(c2=O)SCC3)cc1 (centres undefined),-6.85%
19,C=CCC(CC=C)(C(N)=O)c1ccccc1,-6.01%
20,CC(C)(C)c1ccc(C(=O)NCc2nnc(SCC(=O)N3CCCc4ccccc43)n2-c2ccccc2)cc1,-6.84%
21,Cc1oc2cc(Br)c(O)c(Br)c2c1C(=O)c1ccccc1,-3.49%
22,O=C(Nc1ccc(Br)cc1F)C1CC(=O)N(C2CCCCC2)C1 (centres undefined),-4.05%

row,SMILES,inhibition
1,Cc1ccc(CN2CC(C(=O)NNC(=O)Cn3ccc(C(F)(F)F)n3)CC2=O)cc1 (centres undefined),-7.66%
2,Cc1ccc(S(=O)(=O)N(CC(=O)Nc2cccc([N+](=O)[O-])c2)Cc2ccc(Cl)cc2)cc1,18.4% (active)
3,CC1(C)C/C(=N/Nc2ccc([N+](=O)[O-])cc2[N+](=O)[O-])C(C)(C)O1,-8.69%
4,CCNC(=S)NCC,-5.85%
5,CCCCn1c(=O)c(C(C)=O)c(O)c2ccccc21,18.1% (active)
6,CC1CC(C)CN(C(=O)CSc2ccsc2[N+](=O)[O-])C1 (centres undefined),-12.4%
7,O=C(C[n+]1cc(-c2ccc(Cl)c(Cl)c2)n2c1CCC2)c1cccs1,0.83%
8,Cn1c2c(c(=O)n(C)c1=O)C(c1ccc(O)cc1)Nc1ccccc1O2 (centres undefined),3.38%
9,Cc1nc2ccc(S(=O)(=O)NCC(=O)O)cc2s1,-1.72%
10,COc1cccc2cc(C(=O)NCc3ccc(C)cc3)c(=N)oc12,0.64%
11,C=CCC1(C(=O)N(C)Cc2ccccc2)CCN(C(=O)OC(C)(C)C)CC1,-8.43%
12,COc1ccc(C(CNC(=O)c2cc(S(=O)(=O)Nc3cccc(C)c3)ccc2C)N2CCCC2)cc1 (centres undefined),-1.95%
13,C[C@]12CCC(=O)C=C1C=CC1C2CC[C@@]2(C)C1CC[C@@]21CCC(=O)O1 (some centres undefined),2.44%
14,COc1ccc(S(=O)(=O)NCC2CCCN(C(=O)c3occc3C)C2)cc1 (centres undefined),-1.36%
15,CCCCOc1ccc(C(=O)NCC(=O)OCC(=O)N2CCN(S(=O)(=O)c3ccc(C)cc3C)CC2)cc1,-7.59%
16,Cc1cc(C(=O)Nc2ccc(C)c(S(=O)(=O)N3CCOCC3)c2)c2ccccc2n1,5.27%
17,COC(=O)C1=NN(c2ccccc2)C2C(=O)N(c3ccccc3OC)C(=O)C12 (centres undefined),-2.73%
18,O=C1COc2ccc(C(=O)COC(=O)C3CC(O)CN3S(=O)(=O)c3ccc(Cl)cc3)cc2N1 (centres undefined),-1.25%
19,Cc1ccc(NC(=O)C2CC2)cc1S(=O)(=O)N1CCOCC1,5.9%
20,O=C(COC(=O)c1ccccc1Cl)NC1CCCCCCC1,3.26%
21,O=C(NCCC1CCCCN1S(=O)(=O)c1ccc(F)cc1)C(=O)NC1CC1 (centres undefined),-3.06%
22,COC(=O)CN(c1cccc(C(C)=O)c1)S(C)(=O)=O,-2.17%
